Mcl-1 Bim block – inhibitors of Bim-Mcl-1 interaction, human | Bead-based flow cytometry, Bim peptide-Mcl-1 binding | inhibition, % at 10 µM | AID 1009 | 190,000 compounds, 0.1% hits | Q07820; in the data active = inhibition above about 40%
Target sequence (Q07820 whole entry, looked up): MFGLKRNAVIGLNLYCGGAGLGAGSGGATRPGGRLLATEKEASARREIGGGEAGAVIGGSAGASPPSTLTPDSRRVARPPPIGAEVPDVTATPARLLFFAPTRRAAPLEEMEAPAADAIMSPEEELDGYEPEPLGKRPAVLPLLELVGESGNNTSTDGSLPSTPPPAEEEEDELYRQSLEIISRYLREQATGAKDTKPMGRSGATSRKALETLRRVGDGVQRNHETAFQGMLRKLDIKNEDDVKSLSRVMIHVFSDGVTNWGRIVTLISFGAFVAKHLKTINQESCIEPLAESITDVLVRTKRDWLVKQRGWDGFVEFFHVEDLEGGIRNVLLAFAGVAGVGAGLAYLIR
Mcl1 Bid PPI – disrupts binding of human Mcl-1 to Bid peptide. Q07820. TR-FRET Mcl-1/Bid-Dy647 peptide binding, 1536-well. 220,000 compounds, 0.97% hits. inhibition, % at 21.7 µM;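 active = compounds that cut the binding signal by more than half at the single screening dose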;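 note: His-tagged Mcl-1 with europium anti-His antibody binding Bid BH3 peptide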
GLD-1 TGE inh – GLD-1-TGE RNA interaction inhibition (C. elegans) | 320,000 compounds, 0.44% hits | inhibition, % at 5.96 µM | AID 2280 | Q17339 | purified GLD-1 + fluorescein TGE RNA, fluorescence polarization;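 active = percent inhibition above a per-plate cutoff, the plate mean of test compounds plus 3 SD, cut at about 30% in these data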
Mcl1-Noxa inh – Mcl-1/Noxa interaction inhibition. AID 1022. TR-FRET Mcl-1/Noxa peptide binding, 2 h. inhibition, % at 21.7 µM. 220,000 compounds, 1.5% hits;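 active = compounds that cut the protein-peptide binding signal by more than 50% relative to plate controls in a single-dose test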;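 note: His-tagged Mcl-1 with rhodamine Noxa BH3 peptide and terbium anti-His antibody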
Bcl-xL primary – blocks human Bcl-xL binding to Bim BH3 peptide; Q07817; GST-Bcl-xL / FITC-Bim BH3 peptide fluorescence polarization; inhibition, % at 10.9 µM; 320,000 compounds, 0.7% hits;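 active = inhibition above the mean of all tested compounds plus 3 SD, cutoff set per campaign, cut at about 30% in these data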;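 note: inhibitors lower millipolarization by displacing the labeled peptide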
MCL1-BIM inh – inhibitors of human MCL1 binding to BIM-BH3 peptide | GST-MCL1 / FITC-Bim-BH3 fluorescence polarization | inhibition, % at 10.9 µM | Q07820 | 320,000 compounds, 0.68% hits;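 active = inhibition above the mean inhibition of all tested compounds plus 3 SD, set per campaign, cut at about 40% in these data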;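 note: higher means more loss of mP so more displacement of Bim peptide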
Hits are given with their value; . = inactive; / = no result given; ! = not active in a repeat. Most compounds without a hit are left out; they make up all but 2.3% or so of the library.

SMILES	Mcl-1 Bim block	Mcl1 Bid PPI	GLD-1 TGE inh	Mcl1-Noxa inh	Bcl-xL primary	MCL1-BIM inh
CCN(c1ccc(NC(=O)CN2C(=O)NC3(CCOc4ccccc43)C2=O)cc1)C(C)C (stereo unspecified)	.	.	.	65.8	.	.
Cc1csc(NC(=O)CSCC(=O)O)c1-c1nc2ccccc2s1	/	.	.	.	.	.
Cc1cc(C)cc(NC(=O)N2C3CCCC2CC(NC(=O)C2CC2)C3)c1 (stereo unspecified)	/	/	.	/	.	.
Cc1nc2cc(NC(=O)N3CCN(c4ccccn4)CC3)ccc2o1	.	.	.	.	.	.
CN(C)/C=C1\SC(=S)N(c2ccc(F)cc2)C1=O	/	.	.	.	.	.
O=[N+]([O-])c1cc2c(cc1/C=N/n1c(-c3ccccc3)n[nH]c1=S)OCO2	.	.	.	.	.	.
O=C1NN(c2cccc(Br)c2)C(=O)/C1=C\c1ccc(O)cc1	/	/	.	/	.	.
CC(C)Cc1nnc(NC(=O)CN2C(=O)NC3(CC(C)CC(C)(C)C3)C2=O)s1 (stereo unspecified)	/	/	.	/	.	.
CCOc1ccc(S(=O)(=O)c2c[nH]c3ccc(C)cc3c2=O)cc1	/	/	.	/	41	.
CCN(CC)c1ccc(/C=N/NC(=O)Nc2ccccc2)cc1	.	.	.	.	.	.
O=C(NC1CCCCC1)c1cccc2c1C(=O)c1ccc(N3CCCC3)cc1S2(=O)=O	/	/	31.8	/	/	/
CN1/C(=C\C=C2/SC(=S)N(CC(=O)O)C2=O)C(C)(C)c2ccccc21	.	.	.	.	36	.
Cc1cc(C)c2c(c1)C1C=CCC1C(c1ccc(S(=O)(=O)N3CCOCC3)cc1)N2 (stereo unspecified)	.	70	.	95	.	.
CCCN1CCC(NC(=O)CCc2nnc(Cc3cc(OC)ccc3OC)o2)CC1	.	.	.	.	.	.
CCc1cc2c(SCC(=O)N(C)C3CCS(=O)(=O)C3)ncnc2s1 (stereo unspecified)	/	.	.	.	.	.
CCOC(=O)c1c(-c2ccccc2)csc1NC(=S)NC	.	.	.	55	.	.
O=C(Cc1cccs1)Nc1nc(-c2cccnc2)cs1	/	.	.	72	.	.
O=C(NC1CCCCCC1)c1ccc(CS(=O)(=O)Cc2ccc(F)cc2)o1	/	/	.	/	.	.
CC1(C)Cc2c(c(-c3ccco3)nc3sc4c(NCCO)ncnc4c23)CO1	.	.	.	54	.	.
Cc1nn(C)c(Oc2cccc(Cl)c2)c1C(=O)Nc1ccc(F)cc1F	.	.	.	.	.	.
CCCCSCCCNC(=O)CS(=O)Cc1nc(-c2cccc(C)c2)oc1C (stereo unspecified)	.	.	.	.	45	.
Nc1nonc1-n1nnc(C(=O)N/N=C/C=C/c2ccccc2)c1CSC1=NCCS1	/	.	.	.	.	.
COc1cc2cc3c(N)c(C(=O)NCc4ccco4)sc3nc2cc1OC	.	.	.	56.5	.	.
O=C(Cc1csc(N2CCOCC2)n1)N/N=C/c1ccc(O)c(O)c1O	.	.	/	85	/	/
Cc1cccc(CSc2nnc(-c3ccccn3)n2N)c1	.	.	.	.	.	.
SMILES	Mcl-1 Bim block	Mcl1 Bid PPI	GLD-1 TGE inh	Mcl1-Noxa inh	Bcl-xL primary	MCL1-BIM inh
COc1ccccc1NC(=O)C(=O)N/N=C/c1ccc([N+](=O)[O-])s1	.	93	/	93	/	/
CCOc1ccc(C2C(C#N)=C(N)SC(N)=C2C#N)cc1OC	.	.	.	.	.	.
O=C(CN1C(=O)c2ccccc2C1=O)N1CCCCC1	.	99.2	.	.	.	.
CC(/C=C1\SC(=S)N(NC(=O)c2ccc(C)cc2)C1=O)=C\c1ccccc1	.	.	.	.	.	.
COc1ccc(Cn2cc3c(-c4ccc(F)cc4)nnc-3c3cc(OC)c(OC)cc32)cc1	.	.	.	.	47	.
O=C(NCCc1ccccc1F)C1CCCN1S(=O)(=O)c1ccc2ccccc2c1 (stereo unspecified)	.	.	.	.	39.5	.
Cc1nc(COC(=O)c2ccc(CO)cc2)cs1	.	.	.	.	.	.
COc1ccc(C(C)=O)cc1COC(=O)c1ccc(OCc2c(C)noc2C)cc1	.	52	.	.	.	.
CCc1nnc(NC(=O)CCC(=O)N2CCN(Cc3cc(Cl)ccc3OC)CC2)s1	.	.	.	.	.	.
O=C(COC(=O)CC(NC(=O)c1ccccc1Cl)c1ccccc1)Nc1cccc(F)c1 (stereo unspecified)	.	72	.	.	.	.
O=C(NCCCN1CCN(c2ccccc2F)CC1)Nc1ccc(F)cc1	.	.	.	.	.	.
O=C(N/N=C/c1c(O)n(-c2ccccc2Cl)c(=O)c2ccccc12)c1cccnc1	.	.	/	55.4	/	/
